# PLCb3 inh: blocks human PLC-beta3 enzyme activity; Q01970; 0.18% of 370,000 active; inhibition, % at 12.2 µM; Purified PLC-beta3, fluorogenic substrate, fluorescence; in the data active = inhibition above about 11%
# ADAM17 inh: ADAM17 inhibition, QFRET primary screen; recombinant ADAM17, EDANS/DABCYL FRET peptide cleavage; 0.83% of 370,000 active; inhibition, % at 6.95 µM;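 active = inhibition above the mean of compounds lying between control limits plus 3 SD, set per campaign, cut at about 8.5% in these data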
# Target sequence (P78536 215-824 limits assumed): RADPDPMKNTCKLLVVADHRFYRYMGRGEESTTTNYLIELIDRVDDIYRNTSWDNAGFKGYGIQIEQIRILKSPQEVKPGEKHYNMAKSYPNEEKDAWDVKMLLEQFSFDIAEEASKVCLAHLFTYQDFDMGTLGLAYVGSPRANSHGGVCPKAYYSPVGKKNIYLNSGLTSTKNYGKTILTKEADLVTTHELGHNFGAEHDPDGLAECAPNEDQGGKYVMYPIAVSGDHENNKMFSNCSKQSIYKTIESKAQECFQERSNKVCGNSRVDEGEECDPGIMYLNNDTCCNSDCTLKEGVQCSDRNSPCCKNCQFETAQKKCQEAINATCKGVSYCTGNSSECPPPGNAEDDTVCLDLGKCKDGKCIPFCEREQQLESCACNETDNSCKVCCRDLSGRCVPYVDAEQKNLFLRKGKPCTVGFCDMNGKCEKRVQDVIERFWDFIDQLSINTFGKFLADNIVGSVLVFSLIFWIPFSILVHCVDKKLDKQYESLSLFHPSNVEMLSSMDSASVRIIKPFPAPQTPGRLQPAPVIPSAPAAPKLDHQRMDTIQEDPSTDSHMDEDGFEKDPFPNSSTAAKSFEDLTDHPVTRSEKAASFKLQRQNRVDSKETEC
# PLC-gamma1 inh: blocks human PLC-gamma1 enzyme activity; AID 720700; P19174; 0.84% of 370,000 active; inhibition, % at 12.2 µM; purified PLC-gamma1, fluorogenic substrate, fluorescence
# proKLK7 act: activators of human kallikrein-7 zymogen; purified proKLK7, EDANS-DABCYL substrate fluorescence; 100% is mature enzyme control, 0% vehicle; activation, % at 7 µM; AID 652039; 0.9% of 370,000 active; P49862;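 active = activation above the mean of all tested compounds plus 3 SD, computed per campaign excluding outliers beyond control limits, cut at about 13% in these data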
# ADAM10 inh: inhibitors of human ADAM10; recombinant ADAM10, EDANS/DABCYL FRET peptide cleavage, 3 h; inhibition, % at 7 µM; 0.62% of 370,000 active; AID 720582;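 active = inhibition above a per-campaign cutoff equal to the mean of compounds falling between control-based bounds plus 3 SD, cut at about 20% in these data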
# ADAM10 counter: inhibits human ADAM10 in ADAM17 exosite counter-screen | shares compounds with ADAM17 inh | recombinant ADAM10, EDANS/DABCYL FRET peptide cleavage, 3 h | inhibition, % at 6.95 µM | 47% of 2,900 active;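 active = mean inhibition over the triplicate runs exceeds the activity threshold set in the earlier primary screen, cut at about 20% in these data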
# ADAM17 confirm: confirmation of inhibitors of human ADAM17; shares compounds with ADAM17 inh; recombinant ADAM17, EDANS/DABCYL QFRET peptide cleavage; inhibition, % at 6.95 µM; 65% of 2,900 active; AID 743257;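 active = mean inhibition across replicates above the hit cutoff set in the primary screen, cut at about 8.5% in these data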
# PLCgamma1 ctr: counter-screen for PLC-beta3 inhibitors: inhibitors of human PLC-gamma1. shares compounds with PLC-gamma1 inh. purified PLC-gamma1, fluorogenic substrate, fluorescence. inhibition, % at 12.3 µM. 3.1% of 3,300 active. AID 743258
# PLCb3 confirm: human PLC-beta3 inhibition, confirmation; shares compounds with PLC-gamma1 inh; purified PLC-beta3, fluorogenic substrate fluorescence; inhibition, % at 12.3 µM; 1% of 3,300 active; in the data active = inhibition above about 11%
# A number is an active result; n = inactive; x = no result shown. Shown are actives, neighbours in structure and some others; about 2.9% of the full set was active somewhere. Rule as the data show it, unless noted: active = inhibition above about 9.5%; inactive = the rest.
SMILES,PLCb3 inh,ADAM17 inh,PLC-gamma1 inh,proKLK7 act,ADAM10 inh,ADAM10 counter,ADAM17 confirm,PLCgamma1 ctr,PLCb3 confirm
COc1ccc(S[C@]2(C(=O)N3CCN(C(C)=O)CC3)CC(=O)N(C(=O)CCc3ccccc3)[C@@H]2c2ccc(OC)cc2)cc1,n,15.8,10.8,n,n,23.9,12.8,n,n
CCN(CC)C1Oc2cc3c(cc2C(c2cc(OC)c(OC)c(OC)c2)C1C)OCO3 (stereo not drawn),n,9.9,n,n,n,n,9.9,x,x
COc1ccc(-c2nnc(SCc3c(F)cccc3F)n2N)cc1,n,n,n,n,n,x,x,x,x
CCOC(=O)c1c(C)[nH]c(C)c1S(=O)(=O)NCCc1sccc1C,n,9.0,9.9,n,n,n,n,n,n
CCN1C(=O)C(CC(=O)Nc2ccc(OC)cc2)N(CCc2ccc(OC)cc2)C1=S (stereo not drawn),14,11,n,n,n,32,15,n,n
CCC(=O)Nc1nnc(C)s1,n,11.7,10.2,n,n,n,n,n,n
C=CCC[C@@H](Cc1ccc(F)cc1)C(=O)OC[C@@H](NC(=O)[C@@H](CC=C)CC(=O)N[C@H](CO)Cc1ccccc1)C(C)(C)C,n,9.6,10.7,n,n,35.3,18.0,n,n
O=C(NCCc1ccccc1F)c1ccc2c(c1)ncn2C1CCCCC1,n,n,n,n,n,x,x,x,x
O=C1NC[C@H](Cc2ccc(O)cc2)N(C[C@@H]2CCCN2C[C@H](Cc2ccc(O)cc2)N2C[C@H](Cc3ccccc3)N(CCc3ccccc3)C(=O)C2=O)C1=O,12.4,10.2,n,n,n,n,n,n,n
S=c1cnc2ccccc2[nH]1,n,n,n,n,n,x,x,x,x
CC(C)c1ccc(NC(=O)Cn2c(=O)oc3cccnc32)cc1,n,n,n,n,n,x,x,x,x
CCC(NC(=O)C1CCCN(c2ncccn2)C1)c1ccccc1 (stereo not drawn),n,n,n,n,n,x,x,x,x
COc1ccc(N2C(=O)C3C(C2=O)C3(c2ccccc2)c2ccccc2)cc1 (stereo not drawn),n,13,12,n,n,n,n,n,n
COC(=O)[C@]12C[C@H](CC(=O)NCCc3ccccc3OC)C(=O)N(Cc3cccc4ccccc34)C1=C[C@H](C(C)(C)C)O[C@@H]2C,n,n,n,n,n,x,x,x,x
CCn1c(COc2ccc3c(c2)CCCC3)nnc1SCC(=O)Nc1ccc(C(=O)OC)cc1,n,n,n,n,n,x,x,x,x
CC(C)Cn1cnc2c(Sc3c([N+](=O)[O-])ncn3C)nc(N)nc21,12,9.4,22,n,n,n,n,n,n
CC(C)N(Cc1nc(-c2ccc(Cl)cc2)no1)C(=O)C(c1ccccc1)c1ccccc1,n,n,n,n,n,x,x,x,x
COc1ccc(NC(=O)C2CC(=O)N/C(=N/NC(=O)c3ccc(Cl)cc3)S2)cc1 (stereo not drawn),n,n,n,n,n,x,x,x,x
O=C(CSc1nc2ccccc2c(=O)n1-c1ccccc1Cl)Nc1cccc(S(=O)(=O)N2CCOCC2)c1,n,9.5,n,n,n,n,13,x,x
CCOc1cccc(C(=O)Nc2ccc3ccccc3c2)c1,n,n,n,n,n,x,x,x,x
CCOC(=O)Cc1csc(NC(=O)COc2ccccc2)n1,n,10.0,11,n,n,n,n,n,n
COc1ccc(S[C@@H](CCN2CC[C@H](C)CCC2=O)c2ccccc2)cc1,n,13.9,9.7,n,n,n,11.2,n,n
COC(=O)[C@H]1C[C@@]2(C#N)c3ccccc3N(C(=O)OC(C)(C)C)[C@H]2N1C(=O)OC(C)(C)C,n,n,n,n,n,x,x,x,x
COc1ccc(Cn2ccc3ccc(-c4ccc5ccn(Cc6cccc(F)c6)c5c4)cc32)cc1,n,n,n,n,n,x,x,x,x
COC(=O)c1cccc(N2C(=O)C[C@](Sc3ccc(OC)cc3)(C(=O)N3CCOCC3)[C@H]2c2ccc(OC)cc2)c1,n,13.6,14.8,n,n,n,n,n,n
SMILES,PLCb3 inh,ADAM17 inh,PLC-gamma1 inh,proKLK7 act,ADAM10 inh,ADAM10 counter,ADAM17 confirm,PLCgamma1 ctr,PLCb3 confirm
CNC(=O)C(NC(=O)CNC(=O)c1ccc(Cl)cc1)C(C)(C)C (stereo not drawn),n,n,n,n,n,x,x,x,x
C=CS(=O)(=O)N(Cc1ccccc1)[C@H](CO)CC(C)C,n,n,n,n,n,x,x,x,x
O=C(OC12CCCN(C1)/C(=C/c1ccc(Cl)cc1)C2)c1ccno1 (stereo not drawn),n,n,n,n,n,x,x,x,x
COc1ccc(CNC(=O)Nc2nc(C(N)Cc3ccc(F)cc3)cs2)cc1 (stereo not drawn),n,n,n,n,n,x,x,x,x
CN(CC(=O)Nc1ccc(S(=O)(=O)N2CCCC2)cc1)Cc1cccc(Cl)c1Cl,n,10,n,n,n,n,n,x,x
OC(c1ccccc1)(c1ccccc1)C1CCN(CCCOc2ccc(OC(F)(F)F)cc2)CC1,n,n,n,n,n,x,x,x,x
OC(CN1CCCCC1)Cn1c2ccccc2c2ccccc21 (stereo not drawn),n,n,n,n,n,x,x,x,x
COc1cccc(OC)c1C(=O)Nc1ccc(S(=O)(=O)Nc2ncccn2)cc1,n,n,n,n,n,x,x,x,x
O=c1[nH]n(-c2ccccc2Cl)c(=O)c2ccccc12,n,10.5,13.9,n,n,n,10.4,n,n
NC(=O)CC[C@H](NC(=O)c1ccc(F)cc1)C(=O)OCC(=O)NCc1ccc(F)cc1,n,10.1,10.2,n,n,n,n,n,n
CN(C)S(=O)(=O)c1cc([N+](=O)[O-])ccc1N1CCCCCC1,n,10.3,10.1,n,n,n,10.7,n,n
CCC(C)[C@H](NC(=O)OC(C)(C)C)C(=O)N[C@@H](Cc1ccccc1)C(=O)OC (stereo partly drawn),n,n,n,n,n,x,x,x,x
COc1nc(NCc2ccco2)nc(N2CCC(C)CC2)n1,n,n,n,n,n,x,x,x,x
Cc1ccc(S(=O)(=O)N2C3CCCCC3O[C@H]2CC(=O)c2ccc(F)cc2)cc1 (stereo partly drawn),n,9.6,11.0,n,n,n,n,n,n
O=c1[nH]c2cc(Br)c(Br)nc2[nH]1,n,n,n,n,n,x,x,x,x
Cn1c(=O)c2c(nc(C3CC4C5CCC(C5)C4C3)n2C)n(C)c1=O (stereo not drawn),n,n,n,n,n,x,x,x,x
N#Cc1ccc(C23CC4(C2)[C@H](CN(Cc2ccc(-c5ccccc5)cc2)[C@@H]4c2ccccc2)C3c2ccc(Cl)nc2)cc1 (stereo partly drawn),n,12.6,13.0,n,n,n,n,n,n
CC(C)C(C(=O)NCc1ccco1)N(C(=O)CNS(=O)(=O)c1ccccc1)C1CCCC1 (stereo not drawn),12.5,10.1,n,n,n,n,n,n,n
COc1cc(C2C3CN(C)CC=C3C(C#N)=C(N)C2(C#N)C#N)ccc1OC(C)C (stereo not drawn),n,n,n,n,n,x,x,x,x
